The text below walks through data of PubChem BioAssay (NCI).

The panel holds about 83,000 compounds, 20% with a hit somewhere; the sample as a whole holds those more often.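 Single-dose data. Exposure time 48 hours. Values below 10 considered active.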 A number with no mark means an inactive call. The source made the active and inactive calls.

Among the test systems are SR leukemia; RPMI-8226 leukemia; OVCAR-8 ovarian; OVCAR-5 ovarian; OVCAR-4 ovarian; SK-OV-3 ovarian; IGROV1 ovarian; OVCAR-3 ovarian; HS 578T breast; NCI/ADR-RES ovarian.
Common to all, as to experiment: NCI-60 one-dose screen, 48 h (100 = growth as untreated, 0 = no growth, -100 = all killed)
What all share (conditions): 10 µM unless noted

For the compound `COc1cc(NC(C)CCCNC(=O)CCC(=O)NCCCNCCCCCCCCCCNCCCNC(=O)CCC(=O)NCCCC(C)Nc2cc(OC)cc3cccnc23)c2ncccc2c1` (stereo not given), the growth is 92% [8 µM] in the experiment on SR leukemia; 52.9% [8 µM] in the experiment with RPMI-8226 leukemia; 77.7% [8 µM] with OVCAR-8 ovarian; 79.3% [8 µM] in the experiment with OVCAR-5 ovarian; 4.17% [8 µM] (active) with OVCAR-4 ovarian; 116% [8 µM] in the experiment with SK-OV-3 ovarian. The growth was 57.9% [8 µM] in the experiment with IGROV1 ovarian, 41.4% [8 µM] in the experiment with OVCAR-3 ovarian, 64.5% [8 µM] in the experiment with HS 578T breast and 101% [8 µM] in the experiment on NCI/ADR-RES ovarian.

In the case of `CCCCNC(=O)Oc1ccc(/C(=C(\C)c2ccccc2)c2ccc(OCCN3CCCCC3)cc2)cc1`, the growth with SR leukemia is 0.363% (active); in the experiment on RPMI-8226 leukemia, 42.7%; in the experiment on OVCAR-8 ovarian, 71.9%; in the experiment on OVCAR-5 ovarian, 89.5%; in the experiment with OVCAR-4 ovarian, 75.4%; in the experiment on SK-OV-3 ovarian, 71.6%. The growth in the experiment with IGROV1 ovarian was 76.9%; in the experiment with OVCAR-3 ovarian, 64.7%; with HS 578T breast it was 56.9%; in the experiment on NCI/ADR-RES ovarian it was 63.1%.

For the compound `COc1cccc(-c2cc(C(=O)Nc3ccc(/C=C/c4ccc(OC5CCN(C)CC5)cc4)cc3)ccc2OC)c1`, the growth was -44.4% (active) in the experiment on SR leukemia; -32.7% (active) with RPMI-8226 leukemia; -38.8% (active) in the experiment on OVCAR-8 ovarian; 25.2% in the experiment on OVCAR-5 ovarian; -56.5% (active) with OVCAR-4 ovarian; 109% with SK-OV-3 ovarian. For the same compound, the growth was -56.3% (active) with IGROV1 ovarian, -82.9% (active) in the experiment with OVCAR-3 ovarian, -22.9% (active) in the experiment with HS 578T breast and -11.2% (active) in the experiment on NCI/ADR-RES ovarian.

Consider `CCOc1cccc(-c2nc(N)nc(Nc3ccccc3SSc3ccccc3Nc3nc(N)nc(-c4cccc(OCC)c4)n3)n2)c1`, for which the growth in the experiment on SR leukemia was 7.62% (active); with RPMI-8226 leukemia, 56.4%; in the experiment on OVCAR-8 ovarian it was 59.9%; in the experiment on OVCAR-5 ovarian, 99.7%; in the experiment on OVCAR-4 ovarian, 71.7%; in the experiment on SK-OV-3 ovarian, 125%. Also, the growth with IGROV1 ovarian is 62.6%; in the experiment with OVCAR-3 ovarian it was 80.2%; with HS 578T breast it was 69.2%; in the experiment on NCI/ADR-RES ovarian, 19%.

As to `CC1=CCC(OC(=O)C(C)(O)CCC(O)(C(=O)OC2(C)C=CC(O)(C(C)C)CC2)C(C)C)(C(C)C)CC1` (stereo not given), the growth in the experiment on SR leukemia is 103%; in the experiment on RPMI-8226 leukemia, 107%; in the experiment on OVCAR-8 ovarian, 105%; in the experiment with OVCAR-5 ovarian, 108%; in the experiment on OVCAR-4 ovarian, 109%; with SK-OV-3 ovarian it was 105%. For the same compound, the growth was 101% in the experiment on IGROV1 ovarian, 108% in the experiment on OVCAR-3 ovarian, 105% in the experiment on HS 578T breast and 108% with NCI/ADR-RES ovarian.

Turning to `O=C(CCN1CCCC1)Nc1ccc2c(NCCCc3ccccc3)c3ccccc3nc2c1`, the growth in the experiment on SR leukemia is -22.3% (active); with RPMI-8226 leukemia, -36.6% (active); in the experiment on OVCAR-8 ovarian, 9.97% (active); in the experiment with OVCAR-5 ovarian it was 32.1%; in the experiment on OVCAR-4 ovarian it was -18.6% (active); with SK-OV-3 ovarian it was 13%. Also, the growth with IGROV1 ovarian was 11.7%; in the experiment on OVCAR-3 ovarian, -70.7% (active); in the experiment with HS 578T breast it was 27.4%; in the experiment on NCI/ADR-RES ovarian it was 91.2%.

Regarding `COc1cc(C2C3CC4CCCC[C@H]4N3[C@@]3(C(=O)Nc4cc(Cl)ccc43)C2C(=O)c2nc3ccccc3[nH]2)cc(OC)c1OC` (stereo not given in full), the growth in the experiment with SR leukemia was 38.3%; in the experiment with RPMI-8226 leukemia it was 23.6%; with OVCAR-8 ovarian, 70.7%; in the experiment with OVCAR-5 ovarian, 73.7%; with OVCAR-4 ovarian, 56.3%; in the experiment on SK-OV-3 ovarian it was 94.3%. In addition, the growth was 62.1% in the experiment on IGROV1 ovarian, 69.7% in the experiment with OVCAR-3 ovarian, 74% in the experiment with HS 578T breast and 66.8% in the experiment with NCI/ADR-RES ovarian.

Take `NC(=NCCCOc1ccc(F)cc1)Nc1ccc(I)cc1`: the growth in the experiment on SR leukemia is 58%; with RPMI-8226 leukemia, 64.8%; in the experiment with OVCAR-8 ovarian, 89.3%; in the experiment with OVCAR-5 ovarian it was 89.9%; with OVCAR-4 ovarian it was 45.7%; with SK-OV-3 ovarian it was 81.8%. Also, the growth in the experiment with IGROV1 ovarian was 66.3%; in the experiment on OVCAR-3 ovarian, 80.5%; in the experiment with HS 578T breast, 84.6%; in the experiment with NCI/ADR-RES ovarian, 81.5%.

Consider `CNC(=O)c1cncc(Cn2nc(C)c(NC(=O)c3ccc(COc4ccc(C(F)(F)F)cc4C)cc3)c2C)c1`, for which the growth in the experiment on SR leukemia was 25%; with RPMI-8226 leukemia, 42.7%; in the experiment with OVCAR-8 ovarian, 55%; in the experiment with OVCAR-5 ovarian, 98.1%; in the experiment on OVCAR-4 ovarian it was 43.5%; in the experiment on SK-OV-3 ovarian, 76.7%. Further, the growth in the experiment on IGROV1 ovarian is 62.7%; in the experiment with OVCAR-3 ovarian it was 41%; with HS 578T breast, 92.7%; in the experiment on NCI/ADR-RES ovarian it was 96.4%.

With `CC1(C)CC[C@]2(C(=O)O)CC[C@]3(C)C(=CC[C@@H]4[C@@]5(C)Cc6c([nH]c7ccccc67)C(C)(C)[C@@H]5CC[C@]43C)[C@@H]2C1`, the growth was 41.3% with SR leukemia; 23.2% in the experiment on RPMI-8226 leukemia; 35% in the experiment on OVCAR-8 ovarian; 80.9% in the experiment with OVCAR-5 ovarian; 36.8% in the experiment on OVCAR-4 ovarian; 62.4% with SK-OV-3 ovarian. Besides, the growth was 58% in the experiment on IGROV1 ovarian, 37.2% in the experiment on OVCAR-3 ovarian, 75.2% in the experiment on HS 578T breast and 34.2% in the experiment on NCI/ADR-RES ovarian.

As for `Cc1nc(N)nc(N[C@@H](C)c2nc3cccc(NCc4ccc(C(=O)NO)cc4)c3c(=O)n2-c2ccccc2)n1`, the growth is 33.3% with SR leukemia; 17.2% in the experiment with RPMI-8226 leukemia; 70.3% in the experiment on OVCAR-8 ovarian; 90.5% in the experiment on OVCAR-5 ovarian; 92.2% in the experiment on OVCAR-4 ovarian; 86.7% in the experiment with SK-OV-3 ovarian. Moreover, the growth in the experiment with IGROV1 ovarian is 69.5%; with OVCAR-3 ovarian, 85.9%; with HS 578T breast, 72.1%; in the experiment on NCI/ADR-RES ovarian it was 103%.

For the compound `COc1cc(OC)cc(C(=O)C[n+]2cccc3cc[nH]c32)c1`, the growth in the experiment with SR leukemia was 116%; in the experiment with RPMI-8226 leukemia, 106%; with OVCAR-8 ovarian, 103%; in the experiment with OVCAR-5 ovarian, 98.9%; in the experiment with OVCAR-4 ovarian, 99.3%; in the experiment on SK-OV-3 ovarian, 104%. Also, the growth with IGROV1 ovarian is 94.2%; with OVCAR-3 ovarian, 106%; in the experiment with HS 578T breast, 101%; with NCI/ADR-RES ovarian, 101%.

Consider `O=C(NCCc1ccccc1)Nc1ccc2cc3ccc(NC(=O)NCCc4ccccc4)cc3nc2c1`, for which the growth with SR leukemia is -30.2% (active); in the experiment on RPMI-8226 leukemia, 49.1%; in the experiment on OVCAR-8 ovarian, 23.8%; in the experiment on OVCAR-5 ovarian, 50.6%; in the experiment on OVCAR-4 ovarian it was 62.6%; with SK-OV-3 ovarian, 41.4%. The growth in the experiment on IGROV1 ovarian is 48.2%; with OVCAR-3 ovarian it was 19.2%; in the experiment on HS 578T breast, -26.2% (active); with NCI/ADR-RES ovarian, 105%.
